Here are results for five compounds from PubChem BioAssay (NCATS).

Unmarked numbers belong to inactive results. Results filed as inconclusive are left out. Activity calls are given as the source filed them. Calls come from the whole dose curve; as a rule, active = well fitted curve in the direction sought with a large enough effect; inconclusive = small, poorly fitted or top-dose-only effect, or another doubt; inactive = no such curve, though single readings can be large; an effect the other way counts as inactive or inconclusive.

The subject of test [1] is Zika virus NS2B-NS3 protease (linked construct). As to the kind of experiment: Primary screen NINDS Rhodamine qHTS for Zika virus inhibitors (AID 1347160). Note: % is set by controls: 0 for no effect and ±100 for the full control effect; nearly all actives have a fitted effect of over 55% in size. In a few lines: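 Percent inhibition, normalized to uninhibited and enzyme-free controls, is fitted to a 4-parameter Hill equation. Fluorescence change comes from a 15-min cleavage of 1.5 microM bis-peptide Rhodamine110 substrate by 25 nM linked NS2B-NS3 at room temperature.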
(In qHTS, concentration-response curves come from the screen itself.)

The target in test [2] is Calcium and integrin-binding protein 1 (Homo sapiens) (UniProt Q99828). As to the kind of experiment: Primary qHTS for Identification of Calcium Integrin Binding Protein 1 (CIB1) Competitor (AID 1508620).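 Note: GST tagged CIB1 binding a fluorescein labelled alphaIIb integrin peptide tracer; top concentration of the series differs between compounds; % is set by controls: 0 for no effect and ±100 for the full control effect.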 In a few lines: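 Fluorescence polarization competition: CIB1-GST (1 uM final) preincubated with compound 15 min at room temperature, then FITC-labeled alphaIIb peptide (100 nM final) added for another 15 min. Polarization read at Ex 480/Em 540.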

The target of test [3] is Glutathione peroxidase 1 (Homo sapiens) (UniProt P07203). Description: Primary qHTS Assay for Inhibitors of Recombinant Selenoprotein Glutathione Peroxidase 1 (GPX1) (AID 1845191). Note: nearly all actives have a fitted effect of over 65% in size. Note: potency is the fitted concentration of half-maximal effect. In a few lines: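 Recombinant GPX1 (10 nM final) was preincubated with compound for 30 min at room temperature, then reacted with 1 mM GSH, 0.5 mM CHP, 0.5 mM NADPH and 100 nM glutathione reductase; NADPH fluorescence (340/450 nm) was read at 0 and 15 min.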

Test [4] addresses Phospholipid hydroperoxide glutathione peroxidase GPX4 (Homo sapiens) (UniProt P36969). As to the kind of experiment: Primary qHTS Assay for Inhibitors of Recombinant Selenoprotein Glutathione Peroxidase 4 (GPX4) (AID 1845192). Note: % is set by controls: 0 for no effect and ±100 for the full control effect; nearly all actives have a fitted effect of over 65% in size. In a few lines: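 GR-coupled readout: 100 nM GR, 1 mM GSH, 0.5 mM NADPH; NADPH fluorescence (ex 340/em 450 nm) read at t=0 and after 15 min RT. GPX4 200 nM, preincubated 30 min with compound; substrate 0.5 mM CHP.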

For test [5], the target named is Luciferin 4-monooxygenase (Photinus pyralis) (UniProt P08659). Description: Primary firefly luciferase (FLuc) qHTS assay for identification of artifact compounds. (AID 1845220). Note: nearly all actives have a fitted effect of over 60% in size. The settings on record: outcome: dose series up to 54.1 µM unless noted. In a few lines: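 qHTS, 15 min compound preincubation with substrate (10 uM luciferin, 10 uM ATP) at RT, then 10 nM FLuc; 5 min; luminescence; % inhibition vs no-enzyme/DMSO controls, 4-parameter Hill fit.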

Test [6] is described as follows: Primary fluorescence-based thiol-reactive (MSTI) qHTS assay for identification of artifact compounds. (AID 1845221). Note: nearly all actives have a fitted effect of over 65% in size. Note: potency is the fitted concentration of half-maximal effect. In a few lines: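 Probe: MSTI 4 uM, PBS pH 7.4, 2% DMSO. Incubation 1 h, RT, light-protected. Readout fluorescence 525/598 nm.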
Test [7] has as its system Nanoluciferase (engineered Oplophorus gracilirostris luciferase). Description: Primary Nanoluciferase (NLuc) qHTS assay for identification of artifact compounds. (AID 1845222).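 Note: 0% = DMSO and -100% = no enzyme.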 In a few lines:
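Luminescence read-out of secreted NLuc in S16 cell conditioned medium (1:55); compounds tested with 15 min RT preincubation, then Nano-Glo substrate 1:100, 5 min. % inhibition vs no-enzyme and DMSO controls, 4-parameter Hill fit.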

The next test deals with CRL-7250. Description: Cytotoxic Profiling of Annotated Libraries Using Quantitative High-Throughput Screening (AID 1296008). For max response: % is set by controls: 0 for no effect and ±100 for the full control effect. Note: nearly all actives have a fitted effect of over 60% in size. The settings on record: Five cell lines viability, CellTiter-Glo ATP luminescence, 48-72 h; max response: hits give low values. In a few lines: (§1)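 Compounds were pin-transferred onto cells and incubated 48 or 72 hr at 37 degree Celsius, 95% humidity. CellTiter-Glo was added, plates sat 10 min at room temperature, then ATP-coupled luminescence was imaged as the viability read-out.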

The test system of another test is HEK293. The test is described as above. The settings on record: Five cell lines viability, CellTiter-Glo ATP luminescence, 48-72 h; max response: hits give low values. In a few lines: as §1
(In general: Cellular ATP, detected with luciferase, serves as a proxy for viable cell number.)

In the next test the test system is HaCat. The description is as above. The settings on record: Five cell lines viability, CellTiter-Glo ATP luminescence, 48-72 h; max response: hits give low values. In a few lines:
as §1

Another test deals with NIH3T3. The test is described as above. The settings on record: Five cell lines viability, CellTiter-Glo ATP luminescence, 48-72 h; max response: hits give low values. In a few lines: as §1
A further test deals with C33A. Description: Primary qHTS to identify gynecologic anti-cancer compounds using libraries of approved drugs and bioactive compounds (AID 1345084). Note: % is set by controls: 0 for no effect and ±100 for the full control effect; nearly all actives have a fitted effect of over 55% in size. The settings on record: Gynecologic cancer cell panel viability, ATPlite luminescence, 48 h; series mostly up to 57.5 µM. In a few lines:
(§2)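 Cell viability after 48 h drug treatment, ATPlite luminescence readout; five doses.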

A further test concerns CASKI. The test is described as above. The settings on record: Gynecologic cancer cell panel viability, ATPlite luminescence, 48 h; series mostly up to 57.5 µM. In a few lines: as §2
The next test deals with Es-2. The description is as above. The settings on record: Gynecologic cancer cell panel viability, ATPlite luminescence, 48 h; series mostly up to 57.5 µM. In a few lines:
as §2

For a further test, the system named is Hek293T. The description is as above. The settings on record: Gynecologic cancer cell panel viability, ATPlite luminescence, 48 h, control line for the selectivity index; series mostly up to 57.5 µM. In a few lines: as §2
The subject of the next test is OV90. Described as above. The settings on record: Gynecologic cancer cell panel viability, ATPlite luminescence, 48 h; series mostly up to 57.5 µM. In a few lines:
as §2

The subject of the next test is PA-1. The test is described as above. The settings on record: Gynecologic cancer cell panel viability, ATPlite luminescence, 48 h; series mostly up to 57.5 µM. In a few lines:
as §2

In the next test the test system is Tov-21-G. The description is as above. The settings on record: Gynecologic cancer cell panel viability, ATPlite luminescence, 48 h; series mostly up to 57.5 µM. In a few lines: as §2
A further test deals with Tov112D. The test is described as above. The settings on record: Gynecologic cancer cell panel viability, ATPlite luminescence, 48 h; series mostly up to 57.5 µM. In a few lines:
as §2

A short description of test [8]: Primary qHTS for inhibitors of nuclear receptor binding SET domain protein 2 (NSD2) in an isogenic RCH-ACV NSD2 p.E1099K mutant (9B) (AID 1645876). Note: % is set by controls: 0 for no effect and ±100 for the full control effect; nearly all actives have a fitted effect of over 70% in size.

Chain of Phospholipid hydroperoxide glutathione peroxidase GPX4 (Homo sapiens) (P36969 whole entry, looked up): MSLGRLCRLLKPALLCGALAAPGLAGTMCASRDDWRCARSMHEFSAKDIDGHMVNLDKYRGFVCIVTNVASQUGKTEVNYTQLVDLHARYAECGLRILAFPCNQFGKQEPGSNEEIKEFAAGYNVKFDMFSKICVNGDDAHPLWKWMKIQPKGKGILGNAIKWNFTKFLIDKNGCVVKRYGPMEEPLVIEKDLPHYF
Chain of Calcium and integrin-binding protein 1 (Homo sapiens) (Q99828 whole entry, looked up): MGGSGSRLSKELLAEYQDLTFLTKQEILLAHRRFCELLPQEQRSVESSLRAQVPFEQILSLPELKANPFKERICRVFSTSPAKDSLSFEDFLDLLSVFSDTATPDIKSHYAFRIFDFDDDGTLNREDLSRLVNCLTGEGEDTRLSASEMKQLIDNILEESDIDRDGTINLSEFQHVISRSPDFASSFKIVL
Chain of Glutathione peroxidase 1 (Homo sapiens) (P07203 whole entry, looked up): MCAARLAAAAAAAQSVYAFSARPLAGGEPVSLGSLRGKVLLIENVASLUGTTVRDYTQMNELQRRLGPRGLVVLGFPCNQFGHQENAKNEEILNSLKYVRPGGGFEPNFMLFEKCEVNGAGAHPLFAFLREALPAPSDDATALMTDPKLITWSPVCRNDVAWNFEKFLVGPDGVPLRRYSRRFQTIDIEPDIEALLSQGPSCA

`C=CC/C=C\C/C=C\CCCCCCCc1cc(O)cc(O)c1`: the Potency entry in [1], in [2], in test [3], in test [4], in [6] and in test [7] was “inactive” throughout. Also, the Potency result in the test with C33A, with CASKI, with Es-2, in the test with Hek293T, in the test on OV90 and in the test with PA-1 was “inactive” in each case. The Potency entry in the test with Tov-21-G and in the test with Tov112D was “inactive” each time. The compound was classed as inactive (in test [5]; in the test with HaCat). In addition, the max response in the test on CRL-7250 is -22.2%; with HEK293 it was -20.2%; with NIH3T3, -20.8%.

Regarding `CC(=O)N1N=C(c2ccc(N)cc2)c2cc3c(cc2C[C@H]1C)OCO3`, the Potency result (in test [1]; in test [2]; in test [3]; in test [7]; with C33A; in the test on CASKI) was “inactive” throughout. Also, the Potency entry with Es-2, with Hek293T, in the test with OV90, in the test on PA-1, with Tov-21-G and with Tov112D was “inactive” in each case. Besides, the call in test [5] was inactive. For the same compound, the max response with CRL-7250 was -0.992%; with HEK293, -4.81%; in the test on HaCat, -4.11%; in the test with NIH3T3, -2.08%.

On to `C1=C(c2cnc[nH]2)c2ccsc2CC1`, for which the Potency entry (in test [1]; in test [2]; in [8]; in test [4]; in test [7]; with C33A) was “inactive” throughout. In addition, the Potency entry with CASKI, with Es-2, with Hek293T, with OV90, with PA-1 and in the test with Tov-21-G was “inactive” in each case. For the same compound, the Potency entry in the test with Tov112D was “inactive”. Also, the results for the Potency in test [3] and in [6] were 20.2 µM (active) and 10.6 µM (active), respectively. The compound was called inactive (in test [5]; with HaCat). Also, the max response was 4.29% in the test on CRL-7250, -1.06% in the test with HEK293 and -2.31% in the test on NIH3T3.

For the compound `CCC(C)(O)C1(C(=O)O)COC(=O)C1` (stereo not drawn), the Potency result in test [1], in test [2], in test [8], in test [3], in test [4] and in test [7] was “inactive” throughout. Moreover, the Potency result in the test on C33A, in the test with CASKI, in the test on Es-2, in the test on Hek293T, in the test with OV90 and with PA-1 was “inactive” throughout. The Potency result in the test with Tov-21-G and in the test on Tov112D was “inactive” in each case. Further, the outcome in test [5] was “inactive [at 86.2 µM]”. In addition, the max response was -3.51% in the test on CRL-7250, 0.689% in the test with HEK293 and -1.83% in the test on NIH3T3. Moreover, the compound was called inactive in the test on HaCat.

Regarding `CS[C@]1(CO)C(=O)N2[C@H]3C(=CC=C[C@@H]3O)C[C@@]2(SC)C(=O)N1C`, the Potency result (in [2]; in test [8]; in [3]; in test [4]; in test [7]; with C33A) was “inactive” each time. Moreover, the Potency result in the test with CASKI, in the test with Es-2, in the test on Hek293T, in the test on OV90, with PA-1 and in the test with Tov-21-G was “inactive” each time. In the test with Tov112D, the Potency entry is “inactive”. Also, the outcome (in test [5]; in the test on CRL-7250) was inactive. Besides, the max response was -12.6% with HEK293, 0.502% in the test on HaCat and -3.97% in the test with NIH3T3.
